Measurements published in PubChem BioAssay (NCI).
The panel holds about 79,000 compounds, 15% with a hit somewhere; the sample as a whole holds those more often. Rule as the data show it: active = growth inhibition above about 70%; inactive = the rest.

Experiments:
[1] = NCI Yeast Anticancer Drug Screen. Data for the rad50 strain (AID 155);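 also: 0% = growth of vehicle-only cultures of the same strain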; details: S. cerevisiae rad50 strain growth inhibition; at 50.0 µM; active compounds read high
Method in brief: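 Growth of the mutant yeast was measured after compound exposure and referenced to vehicle-treated cultures.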

[2] = NCI Yeast Anticancer Drug Screen. Data for the mec2-1 strain (AID 157); details: S. cerevisiae mec2-1 strain, at 50.0 µM, active compounds read high
Method in brief: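 Each compound was tested on mec2-1 yeast, a strain altered in DNA damage repair or cell cycle control. Growth inhibition is reported relative to vehicle.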

[3] = NCI Yeast Anticancer Drug Screen. Data for the sgs1 mgt1 strain (AID 161);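 also: 0% = growth of cultures given vehicle only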; details: S. cerevisiae sgs1 mgt1 strain, at 50.0 µM, active compounds read high
Method in brief: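 Read-out: growth inhibition vs vehicle controls. Cells: mutant yeast strain deficient in DNA damage repair.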

[4] = NCI Yeast Anticancer Drug Screen. Data for the cln2 rad14 strain (AID 165);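 also: 0% = growth equal to vehicle treated cultures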; details: S. cerevisiae cln2 rad14 strain, at 50.0 µM, active compounds read high
Method in brief: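 Test compounds were added to cln2 rad14 yeast cultures; inhibition of growth was then determined by comparison with vehicle treatment.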

[5] = NCI Yeast Anticancer Drug Screen. Data for the bub3 strain (AID 167); details: S. cerevisiae bub3 mutant strain, at 50.0 µM, active compounds read high
Method in brief: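 Whole-cell yeast assay. The mutant strain was incubated with compounds, and growth inhibition was determined by comparison with vehicle-treated cells.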

[6] = NCI Yeast Anticancer Drug Screen. Data for the mlh1 rad18 strain (AID 175); details: S. cerevisiae mlh1 rad18 strain growth inhibition; at 50.0 µM; active compounds read high
Method in brief: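 Inhibition values reflect reduced growth of mutant yeast versus vehicle-treated controls following compound exposure; the mutations affect DNA damage repair.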

Measured: growth inhibition

COc1c2c(cc3occ(-c4ccc(CC=C(C)C)cc4)c(=O)c13)OC(C)(C)C=C2
inactive: [1] -3.8% | [2] -11.6% | [3] -3% | [4] -24.8% | [5] -12.4% | [6] -35.5%

Cc1ccc(S(=O)(=O)OC2CCCCCC2c2ccccc2)cc1 (configuration not stated)
inactive: [1] 7.85% | [2] -5.1% | [3] 0.05% | [4] -42.5% | [5] -2.75% | [6] -3.55%

C#CC(O)(CC)CCCC (configuration not stated)
inactive: [1] -8.85% | [2] -13.4% | [3] 10.2% | [4] -18.5% | [5] -10.9% | [6] -4.25%

c1ccc2c(c1)CCCC(N1CCOCC1)C2 (configuration not stated)
inactive: [1] 2.3% | [2] 2.7% | [3] 16.9% | [4] 11.1% | [5] -24.3% | [6] 15.9%

CCC/C=C/C=C\C(=O)O[C@@H]1[C@@H](C)[C@]2(O)[C@@H]3C=C(C)C(=O)[C@H]3CC(COC(C)=O)=C[C@H]2[C@@H]2C(C)(C)[C@]12OC(C)=O
inactive: [1] 21.7% | [2] -4.9% | [3] -8.1% | [4] 11.9% | [5] -9.65% | [6] -26.2%

O=C(C[n+]1cccc2ccccc21)c1ccc(F)cc1
inactive: [1] -0.05% | [2] -10.3% | [3] 18.1% | [4] 17% | [5] 10.2% | [6] -3%

CC(=O)Nc1ccc(-c2nnc(SCC(=O)Nc3ccccc3)o2)cc1
inactive: [1] 2.3% | [2] 6.8% | [3] -4.95% | [4] -1.8% | [5] -14.6% | [6] -8.55%

O=[N+]([O-])c1ccc2c(c1)C(=Nc1ccc(Cl)cc1)c1ccccc1-2
inactive: [1] -0.95% | [2] -8.6% | [3] -8% | [4] -32% | [5] 24.1% | [6] 5.45%

CCCCOC(=O)NC(=O)c1cc2cc(Br)cc(Br)c2oc1=O
inactive: [1] -2% | [2] 25.8% | [3] 0.3% | [4] -7.05% | [5] -1.2% | [6] -17.2%

CN(/N=C/c1ccccn1)C1=NCCCCN1
inactive: [1] -33.5% | [2] 3.15% | [3] -23.1% | [4] 22.2% | [5] 8.9% | [6] -8.65%

Cc1cc2nc(C(O)C(O)C(O)C(O)c3nc4cc(C)c(C)cc4[nH]3)[nH]c2cc1C (configuration not stated)
inactive: [1] 18.9% | [2] 3.35% | [3] -9.2% | [4] -1.2% | [5] -8.65% | [6] -0.85%

C=C1COC(/C=C(\C)CC/C=C(\C)CCl)C1 (configuration not stated)
inactive: [1] -7.4% | [2] -20.2% | [3] -18.6% | [4] 28.1% | [5] -17.1% | [6] -1.7%

COC(=O)/C(C=Nc1ccccc1)=C(/C)O
inactive: [1] 7.35% | [2] 5.1% | [3] 9% | [4] -29.2% | [5] 11.4% | [6] -1.2%

O=[P+](O)c1cc2c3ccccc3ccc2c2ccccc12
inactive: [1] -34.9% | [2] 11.8% | [3] 32% | [4] -12.3% | [5] 33% | [6] -0.55%

Nc1[nH]c(=O)ncc1-c1cccc(Cl)c1
inactive: [1] -6.45% | [2] -4.15% | [3] 11.6% | [4] -7.8% | [5] 5.2% | [6] 33.1%

CN(C)c1nc(Cl)nc2nc(Cl)[nH]c12
inactive: [1] -10.9% | [2] 3.15% | [3] 13.2% | [4] 0.8% | [5] -3.2% | [6] 11.9%

O=c1[nH]c2cc(Cl)c([N+](=O)[O-])cc2c2ccccc12
inactive: [1] 15.1% | [2] -7.35% | [3] 4.35% | [4] -42% | [5] -11.2% | [6] -0.25%

COC(=O)c1ccc(N(C)CCC(=O)COC(C)=O)cc1
inactive: [1] 17.9% | [2] 9.7% | [3] 12% | [4] -10.2% | [5] 7.6% | [6] 10.3%

COc1ccc(O)c(/C=N\N=C\c2cc(OC)ccc2O)c1
inactive: [1] -1.25% | [2] -1.15% | [3] -2.3% | [4] -22.5% | [5] 22.9% | [6] -2.8%

COc1ccc2c(c1)C1c3ccccc3CCN1CCC2 (configuration not stated)
inactive: [1] 20.8% | [2] 20.9% | [3] -23.1% | [4] 24.1% | [5] -8.4% | [6] 6%

CNC(=O)C(c1ccccc1)C(F)(F)F (configuration not stated)
inactive: [1] 8.1% | [2] 3.9% | [3] -6.7% | [4] -12.4% | [5] 10.3% | [6] 4.3%

CCCNC(=S)NN1C2CSC1CS2
inactive: [1] 3.15% | [2] 14.9% | [3] -1.35% | [4] -33.2% | [5] -23.9% | [6] -0.4%

CCOC(=O)c1sc(SSc2nc(C)c(C(=O)OCC)s2)nc1C
inactive: [1] -4.4% | [2] -4.7% | [3] 2.7% | [4] 12.9% | [5] 4.75% | [6] 10.1%

COc1ccc(C(C2=C(O)CC(C)OC2=O)C2=C(O)CC(C)OC2=O)cc1 (configuration not stated)
inactive: [1] -15.1% | [2] -5.4% | [3] -12.6% | [4] -14.2% | [5] -19.1% | [6] -10%

c1ccc(-c2nc(-c3ccccn3)cc3ccccc23)cc1
inactive: [1] -2.05% | [2] -17.6% | [3] 10% | [4] 2.8% | [5] 5.4% | [6] 18.8%

CN(C)CC1CCC/C(=C\c2ccc(N(C)C)cc2)C1=O (configuration not stated)
inactive: [1] -18.6% | [2] -44.9% | [3] -9.85% | [4] 12.2% | [5] 6.2% | [6] -34.3%

CCOC(=O)c1c(N)n(-c2ccccc2)c(=O)n(-c2ccccc2)c1=O
inactive: [1] -8.85% | [2] -5.3% | [3] -30.9% | [4] 19.4% | [5] -31.8% | [6] -34%

CCOC(=O)/C(Cc1cnc2ccccc2n1)=N\O
inactive: [1] -1% | [2] -4.4% | [3] -8.95% | [4] -52.5% | [5] 5.7% | [6] -24.9%

CN=Cc1ccccc1O.CN=Cc1ccccc1O.[Cu+2]
inactive: [1] 6.55% | [2] -8.6% | [3] -10.9% | [4] -73.8% | [5] -2.5% | [6] 3.05%

CCOC(=O)c1cc2c(nc1NCc1ccccc1)C(=O)CCCC2
inactive: [1] 7.95% | [2] 22% | [3] 30.8% | [4] 10.3% | [5] 26.4% | [6] 17.6%

COc1ccc(OC(=O)Nc2cccc(C(C)=O)c2)cc1
inactive: [1] 8.35% | [2] 42.3% | [3] 9.9% | [4] 1.8% | [5] 22.1% | [6] 3.15%

CCC(c1ccc(OC)cc1)C1NC(=S)NC1=O (configuration not stated)
inactive: [1] 4.05% | [2] -30.1% | [3] 3.2% | [4] 6.45% | [5] 9.55% | [6] 11.6%

c1csc(C2Nc3ccccc3N2)c1
inactive: [1] 17.6% | [2] -4.1% | [3] 25.6% | [4] 15.2% | [5] 0.5% | [6] 20.4%

CC(=O)/C(=C/n1ccc(=O)[nH]c1=S)C(=O)Nc1ccccc1
inactive: [1] -23.1% | [2] -20.5% | [3] -18.6% | [4] 11.2% | [5] -12.7% | [6] -22.1%

CC[n+]1c(/C=C\N(C(C)=O)c2ccccc2)oc2ccccc21
inactive: [1] -20.6% | [2] -25.3% | [3] -9.3% | [4] -0.7% | [5] 6.2% | [6] -7.8%

CCCCCCCCCCCC(=O)OC(COC(N)=O)COc1ccc(Cl)cc1 (configuration not stated)
inactive: [1] -34.2% | [2] -59.5% | [3] -18.9% | [4] 0.3% | [5] -10.2% | [6] -46.4%

CC1CN(C(C)(C)C)CO1 (configuration not stated)
inactive: [1] -0.3% | [2] -10.4% | [3] -18.6% | [4] 8.3% | [5] -26.5% | [6] -25.6%

CCCCCCCCC1C(CCCCCCCC(=O)N(CC)CCCOCC)C2(Cl)C(Cl)=C(Cl)C1(Cl)C2(Cl)Cl (configuration not stated)
inactive: [1] 3.45% | [2] 4.65% | [3] 13.9% | [4] -10.6% | [5] -6.35% | [6] 16.4%

COC(OC)(c1ccccc1)c1ccccc1
inactive: [1] -33% | [2] -27.4% | [3] -33% | [4] -11.1% | [5] -40.6% | [6] -18.6%

CCCC(C)C(=O)OCCOCC (configuration not stated)
inactive: [1] 4.55% | [2] 2.8% | [3] -1.5% | [4] -32.4% | [5] 9.3% | [6] 49.9%

CC(C=O)CCC(C)(O)C=O (configuration not stated)
inactive: [1] -9.4% | [2] -7.8% | [3] -7% | [4] 8.65% | [5] -10.5% | [6] 1.45%

O=C(C1OC1c1ccccc1)C1OC1c1ccccc1 (configuration not stated)
inactive: [1] -6.05% | [2] 10.2% | [3] 9.55% | [4] -12.4% | [5] 62.1% | [6] 37%
